# ADAM10 inh – ADAM10 inhibition, QFRET primary screen; O14672; recombinant ADAM10, EDANS/DABCYL FRET peptide cleavage, 3 h; inhibition, % at 7 µM; actives 0.62% (n = 370,000);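 active = inhibition above a per-campaign cutoff equal to the mean of compounds falling between control-based bounds plus 3 SD, cut at about 20% in these data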;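 note: 0% = DMSO wells while the 100% control is not disclosed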
# GRIN3A LBD mod – modulators (binders) of human NR3A ligand-binding domain; NR3A LBD differential scanning fluorimetry, Tm shift; 0% = protein alone, 100% = glycine-bound protein; Tm shift relative to glycine control, % at 25 µM; actives 2.5% (n = 340,000);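 active = melting temperature shift of at least 10% of the positive control shift, at one fixed dose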
# rCAG binder – r(CAG) repeat RNA binding; TO-PRO-1 dye displacement fluorescence; inhibition, % at 3 µM; actives 1.3% (n = 370,000); AID 651821;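 active = inhibition above the plate cutoff, the mean of all test compounds on that plate plus 3 SD, cut at about 35% in these data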;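 note: 0% = DMSO alone and 100% = 100 µM mitoxantrone as full dye displacement; higher means more dye released from RNA so lower well fluorescence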
# AHR activator – activators of human aryl hydrocarbon receptor; P35869; AHR-responsive luciferase reporter cells, luminescence; activation, % at 5 µM; actives 2.5% (n = 320,000); AID 2796; in the data active = activation above about 47%;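 note: 0% = vehicle wells and 100% = reference agonist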
# Target sequence (P35869 whole entry, looked up): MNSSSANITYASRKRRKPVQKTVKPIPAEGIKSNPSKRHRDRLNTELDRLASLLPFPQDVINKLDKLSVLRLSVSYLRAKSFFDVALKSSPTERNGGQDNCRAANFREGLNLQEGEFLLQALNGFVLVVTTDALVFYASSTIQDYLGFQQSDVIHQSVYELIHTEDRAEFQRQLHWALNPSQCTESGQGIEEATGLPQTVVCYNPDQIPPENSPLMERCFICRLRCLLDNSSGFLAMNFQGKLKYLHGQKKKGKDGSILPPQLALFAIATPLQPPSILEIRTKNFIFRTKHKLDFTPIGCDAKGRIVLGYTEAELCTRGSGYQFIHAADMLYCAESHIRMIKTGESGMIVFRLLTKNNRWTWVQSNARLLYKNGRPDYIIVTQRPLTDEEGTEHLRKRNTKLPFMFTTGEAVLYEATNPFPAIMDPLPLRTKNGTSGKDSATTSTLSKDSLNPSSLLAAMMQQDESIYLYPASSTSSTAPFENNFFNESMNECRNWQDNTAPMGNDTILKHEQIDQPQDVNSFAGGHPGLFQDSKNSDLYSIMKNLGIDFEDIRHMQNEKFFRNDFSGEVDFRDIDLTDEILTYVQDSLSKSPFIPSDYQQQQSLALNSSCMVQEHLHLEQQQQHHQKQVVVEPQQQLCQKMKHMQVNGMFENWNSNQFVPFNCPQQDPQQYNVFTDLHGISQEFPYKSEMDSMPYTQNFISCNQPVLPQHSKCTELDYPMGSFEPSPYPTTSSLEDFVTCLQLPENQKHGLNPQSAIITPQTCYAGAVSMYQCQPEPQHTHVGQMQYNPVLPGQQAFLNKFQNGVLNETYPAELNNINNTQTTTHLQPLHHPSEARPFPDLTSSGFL
# proKLK7 act – activates the human kallikrein-7 zymogen | P49862 | purified proKLK7, EDANS-DABCYL substrate fluorescence; 100% is mature enzyme control, 0% vehicle | activation, % at 7 µM | actives 0.9% (n = 370,000) | AID 652039;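 active = activation above the mean of all tested compounds plus 3 SD, computed per campaign excluding outliers beyond control limits, cut at about 13% in these data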
# ADAM17 inh – inhibitors of human ADAM17; actives 0.83% (n = 370,000); P78536; recombinant ADAM17, EDANS/DABCYL FRET peptide cleavage; AID 720648; inhibition, % at 6.95 µM;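 active = inhibition above the mean of compounds lying between control limits plus 3 SD, set per campaign, cut at about 8.5% in these data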;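 note: 0% = DMSO-only wells as the low control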
# * = called active by the depositor; i = inactive; . = no result shown. An excerpt weighted towards active compounds, which were near 7% of everything screened.
SMILES,ADAM10 inh,GRIN3A LBD mod,rCAG binder,AHR activator,proKLK7 act,ADAM17 inh
CNc1ccc2nc3ccccc3[n+](C)c2c1,3,12*,-3,10,1,-1
COC(=O)C1=C[C@H]([C@@H](C)[C@H](OC)c2ccccc2Br)[C@@H]2[C@H]1c1ccccc1N2C,3,.,6,.,-3,3
O=S(=O)(c1cc(Cl)cc(Cl)c1)N1Cc2cc(-c3cccc(F)c3)ccc2-n2nncc2C1,-4,.,2,.,0,-4
Oc1c(Br)cc(Br)cc1Br,-7,3,1,-1,0,-2
Oc1c(Br)c(Br)c(Br)c(Br)c1Br,.,32*,.,-1,.,.
COc1ccc([C@@H]2C[C@H]3[C@@H](CN2)CON3C)cc1,-2,.,2,.,1,-3
COc1cc(/C=C2\C(=O)NC(=O)N(c3ccccc3)C2=O)cc(OC)c1O,-4,11*,-4,4,0,-3
CCC(c1nnnn1-c1ccc(OC)cc1)N1CCC2(CC1)C(=O)NCN2c1ccccc1 (stereo not given),-4,.,2,.,0,-1
CC(=O)C1CCC2C3CCC4CC(O)CCC4(C)C3CCC12C (stereo not given),9,14*,-1,9,0,0
CC(C)OC(=O)C1C(c2ccc(I)cc2)CC2CCC1N2C (stereo not given),-6,.,6,.,-1,1
C/C(=N\N1CCCCCC1)c1c(O)n(-c2ccc(C)cc2)c(=O)[nH]c1=O,-2,-2,-7,-6,0,-1
CCC1(c2ccccc2)C(=O)NC(=S)NC1=O,-6,11*,0,.,0,-6
CN(C)C(=O)Oc1ccc(Br)cc1C(=O)Nc1ccc(F)c(Cl)c1,-7,-4,-3,67*,0,-3
CCc1sc(C(=O)N2CCC3(CC2)OCCO3)cc1Br,-3,0,-4,3,0,-3
Clc1ccccc1NC1=NCCCS1,0,-1,1,-1,0,0
CC(C)C[C@H]1N=C(c2ccccc2)c2ccccc2N(CC(=O)NC(C)(C)C)C1=O,0,.,2,.,0,-2
Oc1ccccc1Cl,-12,0,-1,1,-1,-4
CN1CCN(c2ccc(S(C)(=O)=O)cc2[N+](=O)[O-])CC1,-2,-3,-2,0,0,-1
COc1cc(Br)cc(CN2CCN(C)CC2)c1O,.,11*,.,-1,.,.
CCS(=O)(=O)Nc1cccc(C(=C2CCCCC2)c2cnc[nH]2)c1,-6,-1,0,58*,1,-5
Cc1cccc(C(=O)NC(Oc2ccccc2)C(Cl)(Cl)Cl)c1 (stereo not given),-5,0,-4,50*,0,-1
O=C(COc1ccc2ccccc2c1)N1CCN(Cc2c[nH]c3ccccc23)CC1,2,-4,3,42,1,8.7*
Cc1cccc(OP(=O)(NCc2ccccc2)Oc2cccc(C)c2)c1,13,17*,-9,5,0,6
CCC1(c2ccccc2)C(=O)NC(=O)NC1=O,-3,0,2,-1,0,0
CC(NC(=O)OCc1ccccc1)P(=O)(Oc1ccccc1)Oc1ccccc1 (stereo not given),9,.,-4,.,0,1
SMILES,ADAM10 inh,GRIN3A LBD mod,rCAG binder,AHR activator,proKLK7 act,ADAM17 inh
O=C(/C=C/c1ccccc1)N1Cc2ccccc2-n2nncc2C1,1,.,1,.,0,4
C/C(=N\NC(=O)c1ccccc1O)c1c(O)n(Cc2ccccc2)c(=O)[nH]c1=O,-26,8,86*,17,0,-10
Nc1c2c(nc3sc4c(c13)CCCC4)CCCCC2,-12,-1,0,58*,0,-7
O=C(Nc1ccc(Cl)cc1)O/N=C(\c1ccccc1)c1ccccn1,-10,11*,-1,1,0,2
C1=C(CCNCc2ccccc2)CCCC1,-9,11*,0,-3,0,-5
COC(=O)C1C(c2ccc(C)cc2)CC2CCC1N2C (stereo not given),-5,.,1,.,-1,-1
NC(N)=N/N=C/c1ccc(N(c2ccccc2)c2ccccc2)cc1,-247,22*,30,3,1,-149
COC1CC2C=C(C)C=CC=CC(=O)NC(c3ccccc3)CC=CCCC(O)CC(=O)C2=C1O (stereo not given),-4,.,25,.,0,-1
CC1Oc2cc3c(-c4c(O)cc(O)c5c(O)c6c(cc45)OC(C)C(C)C6=O)c(O)cc(O)c3c(O)c2C(=O)C1C (stereo not given),.,18*,.,-2,.,.
COc1ccc(OC)c(NP(=O)(Oc2ccc(Cl)cc2)Oc2ccc(Cl)cc2)c1,4,0,1,1,1,1
COc1ccc2c(c1)CC1(CN2C)C(=O)NC(=O)N(c2ccc(C)cc2)C1=O (stereo not given),-5,2,19,52*,1,-3
C[C@]12CC[C@@H](O)CC1=CC(=O)C1C2CC[C@]2(C)C(=O)CCC12 (stereo not given in full),-8,11*,1,-2,0,-4
CCOc1cc2c(cc1OCC)-n1cccc1C(c1ccccc1O)NC2 (stereo not given),10,1,-7,0,1,5
COc1ccc2c(c1OC)C(=O)OC2c1c(O)n(Cc2ccc(F)cc2)c(=O)[nH]c1=O (stereo not given),-6,12*,22,2,-1,-9
CN1CCN(c2ncnc(Cl)c2N)CC1,-2,3,1,.,0,-4
CCCCN1CCN(C(=O)COc2cc(=O)n(C)c3ccccc23)CC1,-2,.,1,.,0,-3
CC(=O)NC1=C(N2CC2C)C(=O)C(NC(C)=O)=C(N2CC2C)C1=O (stereo not given),-7,0,2,.,0,0
COC(=O)C1=C(c2ccc(F)cc2OCc2ccccc2)C[C@@H]2CC[C@H]1N2C(=O)NC1Cc2ccccc2C1,17,1,5,8,0,10*
C=CCCC1(C2=CCCCC2)C(=O)NC(=O)NC1=O,-5,15*,4,.,0,-5
O=C(O)CCl,-7,.,2,.,0,2
NC(Cc1ccc(N(CCCl)CCCl)cc1)C(=O)O (stereo not given),-14,.,6,.,-1,0
CCOC(=O)c1c(C)n(Cc2ccco2)c2c1cc(O)c1ccccc12,4,-6,20,51*,-1,-6
Fc1ccc(N2Cc3ccccc3-n3nncc3C2)cc1,-2,.,4,.,0,-3
O=C(c1ccccc1)N1Cc2cc(Br)ccc2-n2nncc2C1,-3,.,2,.,1,-2
CCn1c(=O)cc(OCC(=O)N2CCN(Cc3ccc4c(c3)OCO4)CC2)c2ccccc21,-5,1,-7,55*,0,-4
